Bioassay records deposited in PubChem by Broad Institute.
aSyn 5UTR act: Activators working through SNCA 5'UTR binding (MLPCN). alpha-synuclein 5'UTR reporter, activators screen. activity score, % (tested at 7.5 µM), hits read low. hit rate 7.1% among 300,000. AID 1814; in the data active means activity score below about -60%
Of the large screens only hits and unclear results are named; the others gave an inactive call. Only a sample is shown.

N/C(Cc1cccc2ccccc12)=N\OC(=O)Cc1cccs1	aSyn 5UTR act -117
Cc1cccc2c1cnn2C(=O)Nc1ccc(Br)cc1F	aSyn 5UTR act -156
Nc1ccn([C@@H]2O[C@H](CO)[C@@H](O)[C@@H]2O)c(=O)n1	none
CCOC(=O)C1(Cc2cccc(Cl)c2)CCCN(C(=O)c2ccnn2C)C1 (centres undefined)	aSyn 5UTR act -84.8
COc1ccccc1-c1coc2cc(O)cc(O)c2c1=O	aSyn 5UTR act -71
CN(C)CCCNc1cc(-c2ccccc2)nc2cc(-c3cccc(F)c3)nn12	aSyn 5UTR act -62
COc1ccc(N=c2cc(-c3ccc(O)cc3)oc3ccccc23)cc1	aSyn 5UTR act -62
C=CCOc1ccc2c(c1)C(=NO)c1cc(OCC=C)ccc1-2	aSyn 5UTR act -94.0
O=C(Nc1ccc(CN2CCOCC2)cc1)c1cc2ccccc2o1	aSyn 5UTR act -71.4
CN(C)S(=O)(=O)c1cccc(NC(=O)/C=C/c2ccccc2[N+](=O)[O-])c1	aSyn 5UTR act -65.4
O=C(NNC(=O)c1ccccc1Br)c1cccc(Cl)c1	aSyn 5UTR act -92
O=C(COc1ccc(Cl)cc1[N+](=O)[O-])NC1CCCCC1	aSyn 5UTR act -119
COc1ccc(NS(=O)(=O)c2cccc(C(=O)N/N=C/c3cn(-c4ccccc4)nc3-c3ccc(OC)cc3)c2)cc1	aSyn 5UTR act -85
CC#CC#Cc1cccc(=O)o1	aSyn 5UTR act -116
CCOc1ccc(C(=O)NC(=S)Nc2ccccn2)cc1[N+](=O)[O-]	aSyn 5UTR act -103.9
Cc1ccc(NC(=O)C2CCC(CNc3c(N4CCC(C)CC4)c(=O)c3=O)CC2)cc1F (centres undefined)	none
O=C(CCc1ccccc1)Nc1ccc2ccccc2n1	aSyn 5UTR act -146
CCn1c(/C=C/c2ccccc2Cl)nc2ccccc2c1=O	aSyn 5UTR act -191
CCCCCOc1ccc(CN2CCOCC2)cc1Cl	aSyn 5UTR act -154
Cc1ccnc(NC(=O)COc2ccc3c(c2)CCC3)c1	aSyn 5UTR act -90
c1ccc(COc2ccc(OCCOCCn3cncn3)cc2)cc1	aSyn 5UTR act -117.5
CS(=O)(=O)c1ccc2nc(NC(=O)c3ccccc3Cl)sc2c1	aSyn 5UTR act -108.8
COc1ccc(NC(=O)C=C(C)C)cc1Cl	aSyn 5UTR act -122
Cc1cc(/C=N/NC(=O)c2ccsc2)c(C)n1-c1cnccn1	aSyn 5UTR act -77
CN(c1ccccc1)c1nc(N)c([N+](=O)[O-])c(N2CCCC2)n1	aSyn 5UTR act -97
CCOc1ccc2nc(N3CCOCC3)nc(C)c2c1	aSyn 5UTR act -178
O=c1c(O)c(-c2cccs2)oc2ccc(Cl)cc12	aSyn 5UTR act -74.9
CC(C)(C)NC(=O)Nc1ccc2nccnc2c1	aSyn 5UTR act -96.4
Cc1ccc(N/N=C2\CCS(=O)(=O)c3sccc32)cc1	aSyn 5UTR act -89
Nc1c(-c2cccs2)cnc2c(-c3ccc(F)cc3)cnn12	aSyn 5UTR act -165
COc1ccc(-c2cc(C(=O)Nc3cccnc3)no2)cc1OC	aSyn 5UTR act -187.2
CN=c1scc(-c2ccccc2Br)n1/N=C/c1ccc[nH]1	none
Brc1cc2c(cc1/C=N/Nc1nc3ccccc3s1)OCO2	aSyn 5UTR act -116.9
Cc1nc(-c2ccccc2)nc2[nH]ccc(=O)c12	aSyn 5UTR act -101
COc1ccc(COC(=O)c2cc([N+](=O)[O-])ccc2N2CCOCC2)cc1F	none
Cc1ccc2c(c1C)NC(=O)CC(c1ccccc1O)=N2	aSyn 5UTR act -83.1
CN1CCN(c2ccc(NC(=O)c3cccc(OCc4ccccc4)c3)cc2)CC1	aSyn 5UTR act -85
Nc1ccc2oc3ccc(N)cc3c(=O)c2c1	aSyn 5UTR act -103
O=C(Nc1ccccc1F)c1cc2nc(C(F)F)cc(C(F)F)n2n1	aSyn 5UTR act -71
CC(/C=N/NC(=O)c1cnccn1)=C\c1ccco1	aSyn 5UTR act -117
O=C(Nc1ccccc1)c1csc(-c2ccccc2)n1	aSyn 5UTR act -170
O=C(CSc1nc(-c2ccccc2)ns1)N1CCOCC1	aSyn 5UTR act -110
COC(=O)c1ccc(Sc2ccc(C)cc2)c(N)c1	aSyn 5UTR act -140.7
O=c1oc2ccccc2cc1-c1nc(-c2cccs2)cs1	aSyn 5UTR act -133
O=C(c1ccccc1)c1ccc2nc(-c3ccc(NC(=O)c4ccccc4F)cc3)[nH]c2c1	aSyn 5UTR act -101
Cn1nnnc1SCC(=O)Nc1ccc2c(c1)OCCO2	aSyn 5UTR act -86
N/C(=N\OC(=O)c1ccc(Br)cc1)c1ccccc1	aSyn 5UTR act -190
CSc1ccc(/C=N/NC(=O)c2cccc(O)c2)cc1	aSyn 5UTR act -167
COc1ccc(Nc2cnn(-c3nc4ccccc4s3)c(=O)c2Cl)cc1	aSyn 5UTR act -138.8
O=C(N/N=C/c1cc([N+](=O)[O-])ccc1O)c1cccc(NC(=O)c2cccc(Cl)c2)c1	none
CC(=O)c1ccc(NC(=O)c2ccn(C(=O)OCC(C)C)n2)cc1	aSyn 5UTR act -86
CC1CCN(c2nc3ccc(C(=O)N4CCN(Cc5ccc6c(c5)OCO6)CC4)cc3s2)CC1	aSyn 5UTR act -155.6
Cc1ccc2oc(C(=O)N(C)Cc3ccon3)c(C)c2c1	aSyn 5UTR act -153
COc1ccc(NC(=O)C(=S)NC2CCCCC2)cc1	aSyn 5UTR act -125.0
CC(C)CN1C(=O)c2ccc(NC(=O)c3cccs3)cc2C1=O	aSyn 5UTR act -129.5
COc1cccc(NC(=S)Nc2ccc(Br)cc2Cl)c1	aSyn 5UTR act -93
CC(=O)c1ccc(-n2c(C)ccc2-c2ccccc2)cc1	aSyn 5UTR act -109
